Screening results as filed in PubChem BioAssay.
D1 PAM: human D1 dopamine receptor positive modulation | potentiation, % at 10 µM | HEK293 TREx D1 cells, calcium flux, dopamine EC20 potentiation | AID 504651 | actives 0.036% (n = 360,000) | P21728; in the data active = potentiation above about 30%; also: 0% is about no effect
D3 antag: antagonists of human D3 dopamine receptor; actives 2.5% (n = 360,000); AID 652054; P35462; D3R cells, DiscoveRx beta-arrestin luminescence, antagonist mode; stronger effect = lower value; max response, negative = inhibition, %; in the data active = max response below about -50%; also: % is scaled to controls: 0 for no effect and ±100 for the full control effect
Target sequence (P35462 whole entry, looked up): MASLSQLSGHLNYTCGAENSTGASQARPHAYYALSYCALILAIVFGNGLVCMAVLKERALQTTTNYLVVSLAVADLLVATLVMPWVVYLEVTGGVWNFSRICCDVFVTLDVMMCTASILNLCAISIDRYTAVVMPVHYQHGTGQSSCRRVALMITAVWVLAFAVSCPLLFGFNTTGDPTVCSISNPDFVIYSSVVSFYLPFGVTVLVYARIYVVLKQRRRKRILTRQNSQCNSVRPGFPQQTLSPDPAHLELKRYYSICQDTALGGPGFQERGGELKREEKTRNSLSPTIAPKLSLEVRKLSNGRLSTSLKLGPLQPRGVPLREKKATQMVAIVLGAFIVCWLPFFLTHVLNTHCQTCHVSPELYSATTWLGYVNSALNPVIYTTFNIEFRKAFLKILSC
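Cells expressing the human receptor were seeded at 1500 cells/well, incubated overnight at 37 degrees C in 5% CO2, then exposed to library compounds with dopamine controls for 90 minutes at 37 degrees C before luminescent detection.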
D1 antag: antagonists of human D1 dopamine receptor; P21728; HEK293 TREx D1 cells, calcium flux, dopamine EC80; stronger effect = lower value; activity change, negative = inhibition, % at 10 µM; actives 3.2% (n = 360,000); in the data active = activity change below about -30%; also: % is scaled to controls: 0 for no effect and ±100 for the full control effect
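After overnight tetracycline induction at 30 C, force-coupled D1 HEK293 cells took up a no-wash calcium dye at room temperature. Compounds were added and monitored 180 s, and the response to EC80 dopamine was then recorded.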
D1 ag: agonists of human D1 dopamine receptor; P21728; HEK293 T-REx D1 cells, calcium flux, agonist mode; activation, % at 2 µM; actives 1% (n = 360,000); in the data active = activation above about 30%; also: 0% is about no effect
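Agonism was scored from calcium flux recorded over 180 s (1 read/s) after pintool compound addition, following a 10-cycle baseline. Cells were inducible force-coupled HEK293 TREx D1, plated overnight at 30 C and loaded with no-wash calcium dye.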
DRD3 agonist: agonists of human D3 dopamine receptor; P35462; D3R DiscoveRx beta-arrestin cells, luminescence, 90 min; max activation, %; actives 0.58% (n = 410,000); in the data active = max activation above about 30%; also: 0% is about no effect
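Agonist-mode cell screen: cells plated at 1500/well and incubated overnight at 37 °C, then exposed to library compounds for 90 min at 37 °C. Detection reagent was added for 30–60 min at room temperature, and luminescence was read.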
An asterisk follows results filed as active; ? = inconclusive; nt = no result shown. This is a sample that favours compounds with a hit; in the whole collection about 6% have one here.

SMILES	D1 PAM	D3 antag	D1 antag	D1 ag	DRD3 agonist
CCCCc1nc2ccccc2c(NC(=O)CNC(C)(C)C)c1CCC	-5	-21	-5	3	1
COC(=O)c1sccc1NC(=O)Nc1ccccc1OC	-8	-9	-80*	-1	1
COc1ccc(NC(=O)CN2CCC(C(N)=O)CC2)cc1	-7	-5	-15	-1	2
C/C=C(\C)C(=O)Nc1cccc(C2=NOC3(C2)C[C@@H](C(N)=O)N(C(=O)c2cc([N+](=O)[O-])cc([N+](=O)[O-])c2C)C3)c1 (some centres not stated)	-2	7	-3	2	-23
Cc1ccc(C(=O)Nc2nnc(S(=O)(=O)N(C)Cc3ccc(F)cc3)s2)cc1	-2	nt	-4	10	6
CC1CN(CCOc2ccc(Cl)c(Cl)c2)CC(C)O1 (configuration not stated)	-1	?	0	7	-19
Cc1ccnc(SCC(=O)Nc2sc3c(c2C#N)CCCC3)n1	-7	32	-33*	16	6
CC(NC(=O)C1CCN(CCOc2ccc(Cl)cc2)CC1)c1cccc2ccccc12 (configuration not stated)	nt	-53*	nt	nt	-17
Cc1ccc(SCc2ccc(C(=O)Nc3nccs3)o2)cc1	2	0	-10	6	-2
Cc1cc(C)nc(N2CCC(C(=O)O)CC2)n1	4	-3	-32*	0	2
O=C1C(Cl)=C(N2CCC(C(=O)O)CC2)C(=O)c2ccccc21	-2	-53*	8	4	-7
CCOC(=O)c1sc(=S)n(-c2cccc(C(F)(F)F)c2)c1SC	-1	1	-32*	7	1
COc1ccc(C2=NN(C(=O)COc3ncnc4ccccc34)C(c3ccco3)C2)cc1 (configuration not stated)	-3	-21	-4	0	-7
O=C1CCN(Cc2ccccc2)CCN1[C@H](CO)Cc1ccccc1	-4	-12	8	0	15
CN(C)c1ccc(/C=C2/NC(=O)NC2=O)cc1	-2	-5	25	3	-2
N#CCC(=O)Nc1ccc(C(=O)OCC(=O)N=c2sccn2Cc2ccccc2Cl)cc1	-10	0	-46*	4	5
CC1=C(C(=O)Nc2ccccc2)C(c2ccc(C)o2)n2ncnc2N1 (configuration not stated)	-12	-1	-60*	2	-6
COc1ccc(-n2c(C)nc(N)c2C(=O)c2ccccc2)cc1	2	6	-9	3	-4
Cc1noc(C)c1COc1ccccc1C(=O)NCCc1ccc(S(N)(=O)=O)cc1	-11	6	-34*	2	8
CCC(=O)c1ccccc1OCCN1CCN(Cc2ccccc2)CC1	3	-84*	-17	3	-18
COc1cccc(NC(=O)Nc2cc(C)ccc2OC)c1	-4	1	-11	0	-14
COc1cc(/C=C/CN2CCC(C(=O)NC(c3ccc(F)cc3)c3ccc4ccccc4n3)CC2)ccc1OC(C)=O (configuration not stated)	nt	-110*	nt	nt	-26
CC1CCN(C(=O)c2ccc3c(c2)N(Cc2ccccc2)C(=O)c2ccccc2S3(=O)=O)CC1	-3	nt	-5	7	-9
O=C(COc1ccc(Cl)cc1)Nc1ccc(N2CCN(C(=O)c3ccco3)CC2)cc1	-8	11	-31*	17	14
NC(=O)[C@H]1O[C@@H](O)[C@H](O)[C@@H](O)[C@@H]1O	nt	nt	nt	nt	-6
SMILES	D1 PAM	D3 antag	D1 antag	D1 ag	DRD3 agonist
CCN(CC)S(=O)(=O)c1ccc(-c2nnc(SCC(=O)N3CCOCC3)o2)cc1	-1	-63*	-6	2	-7
CCn1nnc2cc(C(=O)Nc3ccc(Cl)cc3C)ccc21	2	nt	13	-1	-5
Cc1ccc(NC(=S)N2CCN(Cc3ccccc3)CC2)cc1	-1	0	-19	1	3
Cn1c(-c2ccc(Cl)nc2)nc2cc(Cl)ccc21	-8	17	-33*	1	1
CC1Cc2ccccc2N1S(=O)(=O)c1cccc(C(=O)NCc2ccccn2)c1 (configuration not stated)	-3	-3	-4	0	0
Clc1ccc2nc(NCc3ccccc3)c3nncn3c2c1	-2	nt	-8	3	9
CCN(CC)c1ccc2cc(-c3nc(-c4ccccc4)no3)c(=O)oc2c1	9	nt	-34*	317*	13
